Measured values as given in PubChem BioAssay AID1159580 (chemical genetic matrix, 2015).
In all, about 5,500 compounds went through this assay and about 2,000 (36%) were called active. Another 18% or so got no clear call; they are omitted. No stated cut-off is given here; in the data, active means normalized growth mostly below about 0.91 (no sharp cut-off); inconclusive means no clear call, values can overlap the other calls; inactive means mostly above about 0.92. The list shows a part of the results.

Assay: chemical genetic growth profiling, strain panel (AID 1159580);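 further: tested at 20 µM; growth read once vehicle control cultures reached saturation at 30 °C; 1 = growth at the plate median or of vehicle wells; lower values mean less growth of the strain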
Details: S. cerevisiae deletion strains, growth OD
[1] = locus YDL101C, strain DUN1, hits give low values
[2] = locus YHR030C, strain SLT2, hits give low values

Measured: normalized growth

O=C(Nc1cc(Cl)cc(Cl)c1)c1cc(Br)ccc1O
active: locus YGR092W, strain DBF2, hits give low values 0.405 | [2] 0.816 | locus YJL157C, strain FAR1, hits give low values 0.698
inactive: locus YAR019C, strain CDC15, hits give low values 0.944 | locus YBL105C, strain PKC1, hits give low values 0.958 | locus YBR135W, strain CKS1, hits give low values 0.946 | locus YBR136W, strain MEC1, hits give low values 0.949 | locus YBR160W, strain CDC28, hits give low values 0.955 | locus YDL017W, strain CDC7, hits give low values 0.942 | locus YDL028C, strain MPS1, hits give low values 0.955 | [1] 0.985 | locus YDL108W, strain KIN28, hits give low values 0.953 | locus YDL132W, strain cdc53, hits give low values 0.933 | locus YDL214C, strain PRR2, hits give low values 0.849 | locus YDR052C, strain DBF4, hits give low values 0.925 | locus YDR054C, strain cdc34, hits give low values 0.939 | locus YDR226W, strain ADK1, hits give low values 0.935 | locus YDR477W, strain SNF1, hits give low values 0.872 | locus YER123W, strain YCK3, hits give low values 0.774 | locus YER133W, strain GLC7, hits give low values 0.831 | locus YFL009W, strain cdc4, hits give low values 0.936 | locus YFL029C, strain CAK1, hits give low values 0.942 | locus YFR003C, strain YPI1, hits give low values 0.949 | locus YFR019W, strain FAB1, hits give low values 0.91 | locus YFR028C, strain CDC14, hits give low values 0.94 | locus YGR040W, strain KSS1, hits give low values 0.888 | locus YGR052W, strain FMP48, hits give low values 0.847 | locus YHR079C, strain IRE1, hits give low values 0.68 | locus YHR082C, strain KSP1, hits give low values 0.964 | locus YHR205W, strain SCH9, hits give low values 0.656 | locus YIL147C, strain SLN1, hits give low values 0.945 | locus YJL095W, strain BCK1, hits give low values 0.76 | locus YJL128C, strain PBS2, hits give low values 0.959 | locus YJR016C, strain ILV3, hits give low values 0.944 | locus YJR066W, strain TOR1 (second series), hits give low values 0.774 | locus YJR066W, strain TOR1, hits give low values 0.792 | locus YKL048C, strain ELM1, hits give low values 0.848 | locus YKL067W, strain YNK1, hits give low values 0.799 | locus YKL101W, strain HSL1, hits give low values 0.853 | locus YKL193C, strain SDS22, hits give low values 0.936 | locus YKL203C, strain TOR2, hits give low values 0.86 | locus YLR113W, strain HOG1, hits give low values 0.892 | locus YLR133W, strain CKI1, hits give low values 0.821 | locus YLR403W, strain SFP1, hits give low values 0.747 | locus YML070W, strain DAK1, hits give low values 0.872 | locus YMR001C, strain CDC5, hits give low values 0.941 | locus YMR205C, strain PFK2 (second series), hits give low values 0.858 | locus YMR277W, strain FCP1, hits give low values 0.945 | locus YNL006W, strain LST8, hits give low values 0.938 | locus YNL020C, strain ARK1, hits give low values 0.738 | locus YNL161W, strain CBK1, hits give low values 0.947 | locus YNL183C, strain NPR1, hits give low values 0.917 | locus YNL207W, strain RIO2, hits give low values 0.955 | locus YNL222W, strain SSU72, hits give low values 0.949 | locus YNL307C, strain MCK1 (second series), hits give low values 0.703 | locus YOL078W, strain AVO1, hits give low values 0.952 | locus YOL136C, strain PFK27, hits give low values 0.767 | locus YOR061W, strain CKA2, hits give low values 0.749 | locus YOR119C, strain RIO1, hits give low values 0.925 | locus YOR231W, strain MKK1, hits give low values 0.888 | locus YOR329C, strain SCD5, hits give low values 0.948 | locus YPL031C, strain PHO85, hits give low values 0.841 | locus YPL153C, strain RAD53, hits give low values 0.84 | locus YPL204W, strain HRR25, hits give low values 0.801 | locus YPL209C, strain IPL1, hits give low values 0.945 | locus YPL256C, strain CLN2, hits give low values 0.871 | locus YPR025C, strain CCL1, hits give low values 0.951 | locus YPR106W, strain ISR1, hits give low values 0.971 | locus YPR111W, strain DBF20, hits give low values 0.96 | strain NNK1, hits give low values 0.964 | strain TSCII, hits give low values 0.942

CCCCC#Cc1ccc(C(=O)NNC(=O)Nc2cc(Cl)cc(Cl)c2)o1
inactive: locus YAL013W, strain DEP1, hits give low values 1.03 | locus YBR229C, strain ROT2, hits give low values 1.01 | locus YCL061C, strain MRC1, hits give low values 0.981 | [1] 1.02 | locus YDR150W, strain NUM1, hits give low values 0.963 | locus YEL061C, strain CIN8, hits give low values 0.963 | locus YGR078C, strain PAC10, hits give low values 1 | [2] 1.01 | locus YHR087W, strain rtc3, hits give low values 1.01 | locus YJR043C, strain POL32, hits give low values 0.998 | locus YJR075W, strain HOC1, hits give low values 0.973 | locus YLR039C, strain RIC1, hits give low values 1.03 | locus YLR058C, strain SHM2 (second series), hits give low values 1.01 | locus YLR085C, strain ARP6, hits give low values 1.07 | locus YLR262C, strain YPT6, hits give low values 1.05 | locus YML094W, strain GIM5, hits give low values 1 | locus YMR219W, strain ESC1, hits give low values 1.01 | locus YMR263W, strain SAP30, hits give low values 1.07 | locus YMR307W, strain GAS1, hits give low values 1 | locus YNL128W, strain TEP1, hits give low values 0.995 | locus YNL153C, strain GIM3, hits give low values 0.995 | locus YNL298W, strain CLA4 (second series), hits give low values 1.03 | locus YNL322C, strain KRE1, hits give low values 1.03 | locus YNR030W, strain Alg12, hits give low values 0.995 | locus YPL055C, strain LGE1, hits give low values 1.03 | locus YPL241C, strain CIN2, hits give low values 1.02 | locus YPR135W, strain CTF4, hits give low values 0.931
